Reference: PubChem BioAssay (NCATS)
Values joined by “and” are separate entries in the source; they are usually repeats but may differ in a detail not shown here. Equal entries are not always repeated. Inconclusive results are not listed. Unmarked numbers belong to inactive results. Active and inactive are the calls of the source. Calls come from the whole dose curve; as a rule, active = well fitted inhibition curve with a large enough effect; inconclusive = small, poorly fitted or top-dose-only effect; inactive = flat fitted curve, though single readings scatter.

System: CP215
Assay: qHTS profiling for inhibitors of Plasmodium falciparum proliferation (AID 504749); note: nearly all actives have a fitted effect of over 60% in size;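 for activity, negative = inhibition: 0% = DMSO vehicle and full inhibition = artemisinin control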
Details: P. falciparum in erythrocytes, SYBR Green DNA, 72 h; series mostly up to 28.7 µM; activity, negative = inhibition: at the top concentration
Method in brief: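 Infected RBCs, 0.3% parasitemia/2.5% Hct final; cpd 72 h, 37 C, 5% CO2; lysis buffer with saponin/triton/SYBR Green I, o/n RT dark; FI 485/535; norm. to artemisinin (0.29 uM) and DMSO.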
Potency is the fitted concentration of half-maximal effect.

SMILES	activity, negative = inhibition	Potency
CCC1(c2ccccc2)CCC(=O)NC1=O (stereo not given)	-12.4%	–
C[N+]1(CCC(C(N)=O)(c2ccccc2)c2ccccc2)CCCCC1	1.32%	–
CCC(=O)O[C@H]1CC[C@H]2[C@@H]3CCC4=CC(=O)CC[C@]4(C)[C@H]3CC[C@]12C	-2.72% [at 12.8 µM]	–
OC(c1ccccc1)(c1ccccc1)C1CCNCC1	3.71% [at 12.8 µM]	–
CC(C)[N+](C)(CCC(C(N)=O)(c1ccccc1)c1ccccc1)C(C)C	-2.45% [at 12.8 µM]	–
Cc1ncc2n1-c1ccc(Cl)cc1C(c1ccccc1F)=NC2	3.64%	–
Cc1ccc(N=CN(C)C=Nc2ccc(C)cc2C)c(C)c1	6.75%	–
CC(C)NCC(O)c1ccc(N)c(C#N)c1 (stereo not given)	0.127%	–
CNC(=O)Oc1cccc2ccccc12	-8.27%	–
CCNc1nc(Cl)nc(NCC)n1	0.464%	–
CC[n+]1c(-c2ccccc2)c2cc(N)ccc2c2ccc(N)cc21	–	239 nM (active) and 953 nM (active)
CCCCCCCCCCCC[N+](C)(C)CCOc1ccccc1	–	12 µM (active)
CCOC(=O)NC(O)C(Cl)(Cl)Cl (stereo not given)	-6.26%	–
CCN(Cc1ccc(Cl)nc1)/C(=C/[N+](=O)[O-])NC	1.37%	–
C[C@H]1C(=O)O[C@@H]2CCN3CC=C(COC(=O)[C@](C)(O)[C@]1(C)O)[C@H]23	0.0753%	–
Oc1c(Br)cc(Br)cc1Br	10.8%	–
C[C@]12CC[C@H]3[C@@H](CC=C4C[C@@H](O)CC[C@@]43C)[C@@H]1CC[C@@H]2O	6.92%	–
COP(=O)(OC)C(O)C(Cl)(Cl)Cl (stereo not given)	-6.99%	–
CCN(CC)C(C)C(=O)c1ccccc1 (stereo not given)	8.28%	–
COP(=O)(OC)OC=C(Cl)Cl	4.51%	–
